Shown are actives, neighbours in structure and some others; about 3.2% of the full set was active somewhere.
AmpC inh detg = blocks E. coli AmpC beta-lactamase in detergent assay; Potency, µM (highest dose often 114 µM), inactives show at the highest dose activity change, negative = inhibition, actives largely listed as inhibitors; AmpC hydrolysis of nitrocefin, absorbance 480 nm, 0.01% Triton; P00811; hit rate 0.041% among 370,000;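 also: 0% = no-compound wells and -100% = no-enzyme wells; nearly all actives have a fitted effect of over 25% in size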
Target sequence (P00811 whole entry, looked up): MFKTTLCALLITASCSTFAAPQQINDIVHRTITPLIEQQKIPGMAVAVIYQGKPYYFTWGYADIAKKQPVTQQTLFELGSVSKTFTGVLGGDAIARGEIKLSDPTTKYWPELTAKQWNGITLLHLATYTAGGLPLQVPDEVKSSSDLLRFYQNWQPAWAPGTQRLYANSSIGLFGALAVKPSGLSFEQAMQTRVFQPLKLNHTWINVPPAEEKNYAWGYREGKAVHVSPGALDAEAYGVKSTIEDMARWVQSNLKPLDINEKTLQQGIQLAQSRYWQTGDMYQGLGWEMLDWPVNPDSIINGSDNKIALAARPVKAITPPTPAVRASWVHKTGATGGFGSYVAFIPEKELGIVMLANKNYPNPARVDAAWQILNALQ
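20 mM phosphate pH 7.0 + 0.01% (detergent screen) or 0.0001% Triton X-100; 5.3 nM AmpC reagent; cpd preinc 15 min RT; nitrocefin (800 uM stock) to start; A480 q20 s × 4 min; Activity was normalised to no-enzyme and no-compound control wells.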
Sm TGR inh = S. mansoni TGR enzyme inhibition. hit rate 3% among 360,000. purified TGR, DTNB reduction, TNB absorbance 405 nm. Q962Y6. AID 485364. Potency, µM (doses to about 114 µM), inactives show at the top dose activity change, negative = inhibition, actives largely listed as inhibitors; also: nearly all actives have a fitted effect of over 60% in size
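TGR 20 nM + NADPH 100 uM (dispensed conc.), cpd preinc 15 min RT; start with NADPH (500 uM addition) then DTNB (15 mM addition). Kinetic TNB absorbance, 405 nm filter. Four-parameter Hill fit across titration.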
AMA1-RON2 inh = disrupts binding of P. falciparum AMA1 to RON2; hit rate 0.2% among 360,000; Potency, µM (highest dose often 58.2 µM), for inactives: at the top dose activity change, negative = inhibition, actives largely listed as inhibitors; AlphaScreen AMA1-biotinylated RON2 peptide binding; AID 720542;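 also: 0% = vehicle wells and -100% = peptide control; nearly all actives have a fitted effect of over 45% in size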
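AMA1 (3D7) with his tag at 25 nM final met compounds first, then biotinylated RON2 peptide at 25 nM; detection used donor plus acceptor beads, 10 µg/mL apiece, read by AlphaScreen after 30 min at room temperature.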
RE007 growth inh = less growth of the S. pombe RE007 Vpr strain | AID 651644 | S. pombe RE007 Vpr strain, BacTiter-Glo ATP luminescence, 24 h | Potency, µM (doses to about 92.2 µM), without a hit: at the highest dose activity change, negative = less growth, most hits filed as inhibitors | hit rate 0.21% among 360,000; active = well fitted falling curve with a large enough effect; inconclusive = small, poorly fitted or top-dose-only effect; inactive = no such curve, though single readings can be large or run the other way; also: nearly all actives have a fitted effect of over 50% in size
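Fission yeast RE007 carrying one integrated HIV-1 vpr copy, seeded at OD 0.01 in PMG+AL medium with 23 nL pinned compound. Grown 24 h at 30 degrees; viability read by BacTiter-Glo luminescence after 5 min.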
AmpC no deterg = inhibitors of E. coli AmpC beta-lactamase without detergent. AmpC nitrocefin hydrolysis, absorbance 480 nm, 0.0001% Triton. AID 485341. Potency, µM (top dose mostly 57.1 µM), for the others: top-dose activity change, negative = inhibition, usual class: inhibitors. hit rate 0.52% among 330,000;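 also: plate controls were no compound for no effect and no enzyme for full effect; nearly all actives have a fitted effect of over 20% in size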
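AmpC (5.3 nM in the dispensed reagent) in 20 mM phosphate pH 7.0 with 0.01% (detergent screen) or 0.0001% Triton X-100 was preincubated with compounds for 15 min at room temperature. Nitrocefin was then added from an 800 uM solution, and hydrolysis was followed at 480 nm.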
Active calls of the source: *; ? = inconclusive; . = no result shown; [ ] = another dose, or the depositor's remark. Unless noted, calls follow the shape of the dose curve; as a rule, active = well fitted curve in the direction sought with a large enough effect; inconclusive = small, poorly fitted or top-dose-only effect, or another doubt; inactive = no such curve, though single readings can be large; an effect the other way counts as inactive or inconclusive. Unless noted, % is scaled to controls: 0 for no effect and ±100 for the full control effect; potency is read from the fitted curve at half-maximal effect.

SMILES	AmpC inh detg	Sm TGR inh	AMA1-RON2 inh	RE007 growth inh	AmpC no deterg
COC(=O)[C@@]12C[C@@H](CC(=O)N3CCN(C(=O)c4ccco4)CC3)C(=O)N(Cc3ccc4c(c3)OCO4)C1=CCC(C)(C)C2	.	.	0.4%	0.0%	.
Cc1ccccc1Nc1c(-c2cccs2)nc2cccc(C)n12	2.3%	1.2%	.	.	.
O=C(O)CCc1ccc(-c2cccs2)n1NC(=O)c1cccs1	-1.9%	?	-2.1%	-24.6%	-25.1%
O=C1c2cccc3c([N+](=O)[O-])ccc(c23)C(=O)N1O	-1.0%	0.0%	-13.2%	.	-14.5%
COc1ccc(N2C(=O)CC(Sc3ccccc3C(=O)O)C2=O)c([N+](=O)[O-])c1 (centres undefined)	?	11.2µM*	-2.7%	-23.9%	-24.4%
O=C(O)c1ccc2c(c1)C(=O)N(c1ccc(Cl)cn1)C2=O	?	2.9%	-1.0%	16.3%	0.631µM*
COc1ccc(S(=O)(=O)CCC(=O)Nc2c(C)cccc2C)cc1	-3.9%	39.8µM*	-5.5%	-4.3%	-4.9%
COc1ccccc1Cn1cc(C(=O)c2ccc(C)cc2)c(=O)c2cc(C)ccc21	-0.7%	1.4%	.	.	.
CN(C)c1ccc(N=Nc2nc3ccccc3n2C)cc1	-5.2%	-16.4%	3.98µM*	11.2µM*	-11.6%
CC(=O)Nc1c(C)nn(-c2ccc([N+](=O)[O-])cc2)c1C	0.7%	-33.4%	-6.3%	4.7%	19.1%
CSc1ccc(CNC(=O)c2ccc3c(c2)N(C)C(=O)C2CCCCN32)cc1 (centres undefined)	19.2%	0.9%	.	.	.
COc1ccc(/C=C/C(=O)c2ccccc2)cc1COc1ccc(F)cc1	-14.2%	9.6%	12.8%	-0.7%	-3.2%
Cc1c(NC(=O)CN(c2ccc(F)cc2)S(=O)(=O)c2ccccc2)c(=O)n(-c2ccccc2)n1C	1.3%	10µM*	1.2%	-6.0%	-21.6%
CCOC(=O)/C=C1\CN(Cc2cc(OC)c(OC)c(OC)c2)S(=O)(=O)c2ccc(C(F)(F)F)cc21	-12.8%	28.2µM*	12.2%	-3.0%	95.2%
CCc1cccc(NC(=O)c2cnc(SC)nc2-c2ccccc2)c1	-2.8%	-0.1%	.	.	.
Cn1c(N=Nc2ccccc2)nc2ccccc21	-12.1%	-2.9%	-23.7%	15.8µM*	-5.1%
COc1ccc(C(=O)CCNc2ccc(F)cc2)cc1	5.2%	3.16µM*	-1.4%	-5.4%	-19.8%
COc1ccc(S(=O)(=O)c2cn(CC(=O)Nc3cc(C)ccc3C)c3ccccc3c2=O)cc1	12.3%	-1.1%	.	.	.
COc1cccc(C2CC(=O)N3CN(C4CCCCC4)CSC3=C2C#N)c1 (centres undefined)	1.2%	2.51µM*	.	.	.
CCN(CC)c1ccc(NC(=O)c2cc(CN3CCCC3)on2)c(C)c1	25.1%	4.0%	.	.	.
O=C1C2C3C=CC(C4CC34)C2C(=O)N1Cc1ccco1 (centres undefined)	2.0%	50.1µM*	14.5%[11.6 µM]	1.2%	-8.5%
CC1CN(CCCCN2C(=O)c3ccccc3C2=O)CC(C)O1 (centres undefined)	-12.2%	2.2%	-18.2%	-5.5%	-2.1%[11.4 µM]
C[N+](C)(C)CC#CCN1CCCC1=O	.	.	6.7%	-14.4%[18.4 µM]	.
CCOC(=O)/C=C/C(=O)N1CCc2ccccc21	0.8%	-11.4%	-12.4%	?	-5.4%
CC(=O)Nc1ccc(S(=O)(=O)Nc2ccc(S(=O)(=O)N3CCCCCC3)cc2)cc1	-7.1%	-12.5%	-3.0%	5.7%	20µM*
SMILES	AmpC inh detg	Sm TGR inh	AMA1-RON2 inh	RE007 growth inh	AmpC no deterg
CCNC(=O)c1cnc2c(-c3ccccc3)c(C)nn2c1C	15.5%	-3.8%	.	.	.
CCOC(=O)c1ccc(CN(Cc2ccccc2C)S(=O)(=O)c2ccc(F)c(C(=O)Nc3cccc(OC)c3)c2)cc1	9.2%	0.0%	.	.	.
Fc1ccc(C(c2nnc(-c3ccccc3)o2)N2CCN(c3ccccc3)CC2)c(Cl)c1 (centres undefined)	-0.6%	2.3%	.	.	.
Cc1ccc(C(C)C)c(OCC(=O)Nc2ccc(O)c(-c3nc4cc(Cl)ccc4o3)c2)c1	3.9%	-4.7%	.	.	.
COc1ccc2cc(CCNC(=O)c3ccc4c(c3)OCO4)c(=O)[nH]c2c1	?	-4.2%	-1.6%	-3.5%	2.82µM*
COc1cccc2cc(C(=O)NCCc3c(C)[nH]c4ccc(Br)cc34)c(=O)oc12	-14.7%	-13.7%	.	.	.
CCN(CC)C(=O)CSC(Nc1ccc(F)cc1)=C(C#N)C#N	2.0%	-16.7%	10.5%	-7.3%	14.1µM*
CCc1ccc(-n2c(CCC(=O)O)ccc2-c2cccs2)cc1	6.0%	3.55µM*	.	.	.
O=C(CCNc1ccccc1)c1cccc([N+](=O)[O-])c1	1.6%	0.447µM*	-22.6%	11.2µM*	-31.6%
O=[N+]([O-])c1ccc(S(=O)(=O)Nc2nnc(C(F)(F)F)s2)cc1	4.3%	14.1µM*	-14.1%	-12.2%	-22.8%
COc1ccc(C(=O)COC(=O)/C=C/c2ccccc2)cc1	1.7%	0.0%	10.9%	-6.9%	-9.3%
CCOc1ccc(CC(=O)C2=C(N3CCOCC3)CC(C)(C)CC2=O)cc1OCC	6.6%	7.94µM*	-3.2%	9.8%	-15.7%
Cc1ccc(NC(=O)c2c(C)nn(-c3ccccc3)c2-n2cccc2)c(Cl)c1	-0.9%	-8.8%	.	.	.
O=S(=O)(Nc1ccc(S(=O)(=O)N2CCCCCC2)cc1)c1cccs1	-2.8%	-5.2%	-2.7%	7.3%	-44.7%
CCN(CC)S(=O)(=O)c1ccc(NC(=S)Nc2ccccc2)cc1	-6.5%	?	-7.7%	7.8%	-22.3%
O=C(NNc1ccc(O)cc1)c1ccc(Br)cc1	1.4%	22.4µM*	17.8%	-16.4%	-20.7%
O=C(CSc1nc2ccsc2c(=O)n1-c1ccc(Br)cc1)NCc1ccc(Cl)cc1	13.5%	1.6%	.	.	.
COc1ccc(S(=O)(=O)CCC(=O)NCCc2ccc(C)cc2)cc1	-0.1%	31.6µM*	-10.2%	4.7%	3.8%
Cc1ccc(/C=C2\C(=O)Nc3ccccc32)o1	-20.6%	25.1µM*	-12.3%	-27.8%	-22.1%
CCN1CCN(c2ncnc3c2cnn3-c2ccc(F)cc2)CC1	9.8%	2.3%	.	.	.
COc1cc(-c2nc3sccn3c2Nc2c(C)cccc2C)ccc1O	-5.8%	1.12µM*	.	.	.
O=C(OCn1ncc(Cl)c(Cl)c1=O)c1cccc(C(F)(F)F)c1	-4.8%	5.62µM*	?	44.7µM*	-28.1%
O=C(C[n+]1ccc2ccccc2c1)c1cccc2ccccc12	2.2%	25.1µM*	-12.5%	-23.8%	12.5%

From PubChem
